“And” between values parts separate entries of the source, which are not always exact repeats. Identical values can stand only once. Results filed as inconclusive are left out. More than one record can exist for a structure, and the calls need not agree. The source made the active and inactive calls. Unless noted, the call rests on the fitted dose curve; in most records, active means well fitted curve in the direction sought with a large enough effect in the repeat runs; inconclusive means weak or mixed curves; inactive means no such curve, though single readings can be large; an effect the other way counts as inactive or inconclusive.
Tests used:
[1] = qHTS assay to identify small molecule antagonists of the estrogen related receptor (ERR) signaling pathway from Tox21 library - cell viability counter screen (AID 1224834); further: nearly all actives have a fitted effect of over 30% in size
Outline: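 Multiplexed viability counter screen in ERR cells: 17.5 h compound exposure at 37 C, CellTiter-Fluor added, 30 min at 37 C/5% CO2, fluorescence read.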

[2] = biological target: Luciferin 4-monooxygenase (Photinus pyralis) (UniProt P08659); test: qHTS assay to identify small molecule inhibitors of firefly luciferase (AID 1224835); further: nearly all actives have a fitted effect of over 25% in size; further: potency means the concentration at half of the fitted maximal effect
Sequence of Luciferin 4-monooxygenase (Photinus pyralis) (P08659 whole entry, looked up): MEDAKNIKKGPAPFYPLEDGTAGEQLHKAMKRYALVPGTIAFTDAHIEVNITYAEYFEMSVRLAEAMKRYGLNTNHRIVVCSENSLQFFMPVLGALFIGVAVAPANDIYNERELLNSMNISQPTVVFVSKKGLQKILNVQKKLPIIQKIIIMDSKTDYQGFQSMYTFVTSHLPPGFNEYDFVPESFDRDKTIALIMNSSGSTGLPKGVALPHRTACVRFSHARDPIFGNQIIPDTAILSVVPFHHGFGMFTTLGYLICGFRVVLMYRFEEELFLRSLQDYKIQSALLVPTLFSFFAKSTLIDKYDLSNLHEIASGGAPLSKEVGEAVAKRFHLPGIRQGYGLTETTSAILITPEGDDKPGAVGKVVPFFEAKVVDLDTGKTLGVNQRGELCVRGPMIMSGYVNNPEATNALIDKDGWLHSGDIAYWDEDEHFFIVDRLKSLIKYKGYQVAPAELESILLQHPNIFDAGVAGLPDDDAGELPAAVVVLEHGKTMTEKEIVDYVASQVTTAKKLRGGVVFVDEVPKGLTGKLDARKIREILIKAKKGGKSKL
Outline: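 Biochemical qHTS: compounds run as interplate titrations against purified firefly enzyme, with D-luciferin and ATP each at its KM concentration. Light output recorded by CCD imaging.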

[3] = qHTS assay to identify small molecule antagonists of the constitutive androstane receptor (CAR) signaling pathway - cell viability counter screen (AID 1224837); further: nearly all actives have a fitted effect of over 45% in size
Outline: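 Read-out: CellTiter-Fluor fluorescence after 23 hr at 37 C/5% CO2. Cells: HepG2 double-stable for hCAR and CYP2B6-2.2kb. Compounds tested at 15 concentrations in the presence of CITCO, final concentration 50 nM.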

[4] = biological target: Nuclear receptor subfamily 1 group I member 3 (Homo sapiens) (UniProt Q14994); test: qHTS assay to identify small molecule antagonists of the constitutive androstane receptor (CAR) signaling pathway (AID 1224838);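 further: HepG2 cells stably expressing hCAR with CYP2B6 luciferase reporter stimulated by CITCO; nearly all actives have a fitted effect of over 40% in size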
Sequence of Nuclear receptor subfamily 1 group I member 3 (Homo sapiens) (Q14994 whole entry, looked up): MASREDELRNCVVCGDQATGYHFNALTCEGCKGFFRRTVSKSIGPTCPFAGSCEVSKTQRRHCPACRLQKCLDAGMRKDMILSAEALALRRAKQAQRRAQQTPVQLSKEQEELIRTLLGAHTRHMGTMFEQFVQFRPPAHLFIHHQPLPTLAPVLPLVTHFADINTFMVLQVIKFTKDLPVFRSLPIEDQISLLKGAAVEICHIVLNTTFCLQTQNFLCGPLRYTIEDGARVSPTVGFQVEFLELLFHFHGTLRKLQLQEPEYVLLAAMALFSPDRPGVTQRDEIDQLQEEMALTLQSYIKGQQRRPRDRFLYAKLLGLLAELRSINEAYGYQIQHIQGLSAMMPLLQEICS
Outline: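 Read-out: ONE-Glo luciferase luminescence after 30 min at room temperature. HepG2-CYP2B6-hCAR double-stable cells, compounds in 15-point titration plus 50 nM CITCO final, 24 h at 37 C/5% CO2.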

[5] = biological target: Nuclear receptor subfamily 1 group I member 3 (Homo sapiens) (UniProt Q14994); test: qHTS assay to identify small molecule agonists of the constitutive androstane receptor (CAR) signaling pathway (AID 1224839); further: nearly all actives have a fitted effect of over 15% in size; further: potency means the concentration at half of the fitted maximal effect;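 on activation: HepG2 cells stably carrying human CAR and a CYP2B6 luciferase reporter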
Outline: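 Readout: firefly luciferase luminescence via ONE-Glo. System: HepG2 double-stable for hCAR and CYP2B6-2.2kb. Conditions: 15-point compound titration, PK11195 at 0.75 uM final, 24 h incubation.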

[6] = qHTS assay to identify small molecule antagonists of the estrogen related receptor signaling pathway with the pleiotropic PPARgamma coactivator (PGC) from Tox21 10K library - cell viability counter screen (AID 1224840; active means well fitted cell-killing curve with a large enough effect in the repeat runs, not every such curve was filed as active; further: nearly all actives have a fitted effect of over 40% in size)
Outline: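 Fluorescence read-out of CellTiter-Fluor viability reagent, added after cells had been exposed to compound in DMSO for 17.5 h at 37 C; 30 min development at 37 C/5% CO2. Cells: PGC/ERR line, 2,000/well.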

[7] = qHTS assay to identify small molecule antagonists of the estrogen related receptor signaling pathway with the pleiotropic PPARgamma coactivator (PGC) from Tox21 10K library (AID 1224841; call rule not given here; further: actives are mostly falling curves and most rising ones were filed inactive; nearly all actives have a fitted effect of over 50% in size)
Outline: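 Luminescence read-out (One-Glo luciferase reagent, 30 min at room temperature) from PGC/ERR cells exposed to DMSO-dissolved test compounds for 18 h at 37 C; cells, 2,000 per well, had been preincubated 6 h before compound transfer.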

[8] = qHTS assay to identify small molecule agonists of the estrogen related receptor signaling pathway with the pleiotropic PPARgamma coactivator (PGC) from Tox21 10K library (AID 1224842); further: nearly all actives have a fitted effect of over 15% in size
Outline: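 PGC/ERR reporter cell line, 2,000 cells per well, incubated 6 h at 37 C before 23 nL compound in DMSO was added. After 18 h at 37 C, One-Glo luminescence read following 30 min at room temperature.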

[9] = biological target: Thyrotropin receptor (Homo sapiens) (UniProt P16473); test: qHTS assay to identify small molecule agonists of the thyroid stimulating hormone receptor (TSHR) signaling pathway (AID 1224843; calls by dose curve; further: nearly all actives have a fitted effect of over 45% in size; further: potency means the concentration at half of the fitted maximal effect)
Sequence of Thyrotropin receptor (Homo sapiens) (P16473 whole entry, looked up): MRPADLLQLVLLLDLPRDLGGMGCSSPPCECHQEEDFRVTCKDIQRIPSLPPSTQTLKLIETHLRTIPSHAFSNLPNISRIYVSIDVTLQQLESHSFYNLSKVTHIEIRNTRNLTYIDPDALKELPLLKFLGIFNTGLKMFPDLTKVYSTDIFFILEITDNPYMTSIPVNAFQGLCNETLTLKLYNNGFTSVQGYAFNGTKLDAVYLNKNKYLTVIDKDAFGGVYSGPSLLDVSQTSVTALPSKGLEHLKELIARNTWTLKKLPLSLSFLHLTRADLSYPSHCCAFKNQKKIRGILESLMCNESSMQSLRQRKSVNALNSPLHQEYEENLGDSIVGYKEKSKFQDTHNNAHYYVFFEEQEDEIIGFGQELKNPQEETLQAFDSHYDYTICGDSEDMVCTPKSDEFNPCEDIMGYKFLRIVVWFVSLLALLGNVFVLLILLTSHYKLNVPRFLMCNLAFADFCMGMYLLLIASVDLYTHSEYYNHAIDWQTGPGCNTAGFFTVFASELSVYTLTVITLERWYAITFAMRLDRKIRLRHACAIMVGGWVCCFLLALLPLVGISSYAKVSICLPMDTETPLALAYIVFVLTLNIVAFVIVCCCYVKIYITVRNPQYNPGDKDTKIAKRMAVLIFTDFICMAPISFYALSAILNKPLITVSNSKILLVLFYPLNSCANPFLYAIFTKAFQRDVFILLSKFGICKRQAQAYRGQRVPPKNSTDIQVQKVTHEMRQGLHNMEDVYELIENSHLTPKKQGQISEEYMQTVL
Outline: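 Agonist-mode screen: TSHR HEK293 cells received test chemicals for half an hour at room temperature, then HTRF cAMP detection reagents for one hour prior to fluorescence measurement. Each chemical ran as a 15-concentration series, triplicated.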

[10] = qHTS assay to identify small molecule agonists of the hypoxia (HIF-1) signaling pathway - cell viability counter screen (AID 1224844; calls by dose curve; further: nearly all actives have a fitted effect of over 50% in size; further: potency means the concentration at half of the fitted maximal effect)
Outline: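 CellTiter-Glo luminescence read-out, 30 min RT, taken in the same wells as the beta-lactamase HRE reporter assay; HRE-bla ME-180 cells, 0.5% dialyzed FBS, 17 hr compound treatment at 37C, 5% CO2.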

[11] = qHTS assay to identify small molecule agonists of H2AX (AID 1224845; active means well fitted activation curve with a large enough effect in the signal ratio in the repeat runs, not every such curve was filed as active; the % refers to the signal ratio; further: potency means the concentration at half of the fitted maximal effect)
Outline: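 Wild-type CHO-K1 cells, plated overnight, exposed 3hr at 37C to 15 concentrations (0.76% DMSO final). Lysed, then HTRF anti-pH2AX (S139) cryptate and anti-H2AX-d2 antibodies, 24 hr room temperature; 665/620 nm emission read.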

[12] = qHTS assay to identify small molecule agonists of the hypoxia (HIF-1) signaling pathway (AID 1224846; active means well fitted activation curve with a large enough effect in the signal ratio in the repeat runs, not every such curve was filed as active; the % refers to the signal ratio)
Outline: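 Beta-lactamase FRET read-out (CCF4-AM substrate) from ME-180 cells carrying an HRE-driven bla reporter, after 17 hrs compound exposure at 37C/5% CO2. Cells were seeded at 2,000 per well in 0.5% dialyzed FBS medium and preincubated 5 hrs.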

[13] = qHTS assay to identify small molecule agonists of H2AX - cell viability counter screen (AID 1224847; calls by dose curve; further: nearly all actives have a fitted effect of over 30% in size; further: potency means the concentration at half of the fitted maximal effect)
Outline: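 For this counter screen, overnight-attached CHO-K1 cells received test compounds (15 concentrations, 0.76% DMSO final); 3 hr later at 37C, CellTiter-Glo reagent was added and luminescence recorded after 30 min at room temperature.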

[14] = qHTS assay to identify small molecule antagonists of the estrogen related receptor (ERR) signaling pathway from Tox21 library (AID 1224848); further: nearly all actives have a fitted effect of over 50% in size
Outline: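 Quantitative high-throughput format: ERR reporter cells (2,000/well) pre-incubated 6 h, treated 18 h at 37 C with compounds in DMSO alongside positive and negative controls, then read by ONE-Glo luminescence.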

[15] = qHTS assay to identify small molecule agonists of the estrogen related receptor (ERR) signaling pathway from Tox21 library (AID 1224849; calls by dose curve; further: nearly all actives have a fitted effect of over 15% in size); details: ERR reporter cell line, ONE-Glo luciferase, 18 h
Outline: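 Luminescence readout (ONE-Glo, 30 min RT) after 18 h compound exposure at 37 C of NTP-supplied ERR reporter cells; cells were plated 6 h before compound addition by pin tool.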

[16] = qHTS RealTime-Glo MT Cell Viability Assay in HepG2 cells - 24 hour (AID 1224867); further: nearly all actives have a fitted effect of over 50% in size
Outline: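 Compound treatment began 5 h after plating HepG2 cells (600/well) with NanoLuc luciferase and prosubstrate. Plates stayed at 37 C for 40 h; luminescence was captured at six time points, 0 h through 40 h.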

[17] = qHTS RealTime-Glo MT Cell Viability Assay in HEK293 cells - 32 hour (AID 1224868); further: nearly all actives have a fitted effect of over 50% in size; further: potency means the concentration at half of the fitted maximal effect
Outline: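 Quantitative high-throughput screen of the Tox21 10K library in HEK293: cells and RealTime-Glo reagents plated together, compound added at 5 h, luminescence monitored through 40 h at 37 C.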

[18] = A CellTox Green Cytotoxicity Assay to monitor cytotoxicity in HEK293 cells - 0 hour (AID 1224869); further: nearly all actives have a fitted effect of over 50% in size
Outline: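 Read-out: fluorescence of a cell-impermeant cyanine dye staining DNA of dead cells, proportional to cytotoxicity. HEK293, 600 cells/well with reagent, compound (23 nL DMSO) added after 5 h; reads at 0, 8, 16, 24, 32, 40 h.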

[19] = qHTS RealTime-Glo MT Cell Viability Assay in HepG2 cells - 40 hour (AID 1224870); further: nearly all actives have a fitted effect of over 50% in size
Outline: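 HepG2 cells (600/well) mixed with RealTime-Glo MT reagent, settled 5 h at 37 C/5% CO2 before compound addition. Nonlytic NanoLuc luminescence from viable-cell prosubstrate reduction read repeatedly during 40 h treatment at 37 C.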

[20] = qHTS assay to identify small molecule agonists of the constitutive androstane receptor (CAR) signaling pathway - cell viability counter screen (AID 1224836); further: nearly all actives have a fitted effect of over 45% in size
Outline: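 Double-stable HepG2 hepatoma cells (hCAR plus CYP2B6-2.2kb) are treated for 23 h at 37 C with test compounds in 15-point concentration series. PK11195 at 0.75 uM final is co-added. Cell viability is quantified by CellTiter-Fluor.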
On the % scale 0 is the no-effect control and ±100 the full control effect.

O=C(O)Cn1cnnn1
inactive: Potency [1] | Potency [2] | Potency [3] | Potency [4] | Potency [5] | Potency [6] | Potency [7] | Potency [8] | Potency [9] | Potency [10] | Potency [11] | Potency [12] | Potency [13] | Potency [14] | activity change, positive = activation ([15]; at 42.5 µM (top of the series)) 4% | Potency [16] | Potency [17] | Potency [18] | Potency [19]

C=CS(=O)(=O)O
inactive: Potency [1] | Potency [2] | Potency [3] | Potency [4] | Potency [5] | Potency [6] | Potency [7] | Potency [8] | Potency [9] | Potency [10] | Potency [11] | Potency [12] | Potency [13] | Potency [14] | activity change, positive = activation ([15]; at 92.4 µM (top of the series)) -0.911% | Potency [17] | Potency [18] | Potency [19]

CC(COc1ccccc1)N(CCCl)Cc1ccccc1 (stereo not drawn)
49.5 µM (active) and inactive: Potency [10]
inactive: Potency [1] | Potency [2] | Potency [20] | Potency [3] | Potency [4] | Potency [6] | Potency [16] | Potency [18] | Potency [19]
active: Potency [5] 27.6 µM and 8.63 µM and 10.6 µM | Potency [9] 30.9 µM and 43.3 µM and 29.8 µM | Potency [11] 113 µM | Potency [17] 49.5 µM and 49 µM

c1ccc2c(c1)CCCC2C1=NCCN1 (stereo not drawn)
inactive: Potency [1] | Potency [2] | Potency [20] | Potency [3] | Potency [6] | Potency [9] | Potency [10] | Potency [11] | Potency [13] | Potency [16] | Potency [17] | Potency [18] | Potency [19]

O=C(O)c1cccc(C(=O)O)c1
inactive: Potency [1] | Potency [2] | Potency [20] | Potency [3] | Potency [6] | Potency [9] | Potency [11] | Potency [12] | Potency [13] | Potency [18] | Potency [19]

O=S(=O)(O)c1ccc2nc(-c3ccccc3)[nH]c2c1
active: Potency [2] 19 µM and 12.3 µM | Potency [10] 18.6 µM and 10.7 µM | Potency [13] 30.3 µM and 22 µM
inactive: Potency [1] | Potency [3] | Potency [4] | Potency [5] | Potency [6] | Potency [7] | Potency [8] | Potency [9] | Potency [11] | Potency [12] | Potency [14] | activity change, positive = activation ([15]; at 42.5 µM (top of the series)) 2.03% | activity change, positive = activation ([15]; at 92.4 µM (top of the series)) -3.59% | Potency [16] | Potency [17] | Potency [18] | Potency [19]

OCCN1CCNCC1
inactive: Potency [1] | Potency [2] | Potency [3] | Potency [4] | Potency [5] | Potency [6] | Potency [7] | Potency [8] | Potency [9] | Potency [10] | Potency [11] | Potency [12] | Potency [14] | activity change, positive = activation ([15]; at 92.4 µM (top of the series)) 9.65% and -11.4% | Potency [16] | Potency [18] | Potency [19]
active: Potency [17] 7.9 µM
